KCNQ2 pot: potentiators of rat KCNQ2 potassium channel; 0.54% of 310,000 active; CHO-K1 KCNQ2, FluxOR thallium flux fluorescence; hits give high values; B-score at 10 µM; Potassium voltage-gated channel subfamily KQT member 2 (Rattus norvegicus), O88943;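 active means fluorescence ratio B-score at least 3 SD of library B-scores, with initial fluorescence B-score within 3 of them, cut at about 5.3 in these data; same plate scores as AID 2156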;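 further: B-score of peak minus minimum over baseline fluorescence ratio after K+ and Tl+ stimulus; positive B-score means potentiation of KCNQ2 with more thallium influx and brighter signal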
KCNQ2 block: rat KCNQ2 potassium channel inhibitors, primary screen, cell-based, CHO-K1, FluxOR thallium flux, B-score; 1.1% of 310,000 active; AID 2156, 2009; Potassium voltage-gated channel subfamily KQT member 2 (Rattus norvegicus), O88943; B-score at 10 µM; 20 min; hits give low values;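 active means fluorescence ratio B-score at most minus 3 library SDs, with starting brightness B-score within 2 library SDs, cut at about -5.5 in these data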
Kir21 confirm: mouse Kir2.1 channel blockers, retest, confirmation, cell-based, FluxOR thallium flux, duplicate; shares compounds with KCNQ2 pot; Kir2.1-expressing cells, FluxOR thallium flux fluorescence; hits give low values; Tl flux remaining, % of negative control (hits give low values), % at 10 µM; 41% of 2,300 active; AID 2032, 2009;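 active means Primary-screen hit whose thallium flux fell at least 3 control SD below untreated wells in both duplicates, with normal baseline fluorescence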;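 further: 0% = blank wells without stimulus and 100% = stimulated no-compound controls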
Target sequence (P35561 whole entry, looked up): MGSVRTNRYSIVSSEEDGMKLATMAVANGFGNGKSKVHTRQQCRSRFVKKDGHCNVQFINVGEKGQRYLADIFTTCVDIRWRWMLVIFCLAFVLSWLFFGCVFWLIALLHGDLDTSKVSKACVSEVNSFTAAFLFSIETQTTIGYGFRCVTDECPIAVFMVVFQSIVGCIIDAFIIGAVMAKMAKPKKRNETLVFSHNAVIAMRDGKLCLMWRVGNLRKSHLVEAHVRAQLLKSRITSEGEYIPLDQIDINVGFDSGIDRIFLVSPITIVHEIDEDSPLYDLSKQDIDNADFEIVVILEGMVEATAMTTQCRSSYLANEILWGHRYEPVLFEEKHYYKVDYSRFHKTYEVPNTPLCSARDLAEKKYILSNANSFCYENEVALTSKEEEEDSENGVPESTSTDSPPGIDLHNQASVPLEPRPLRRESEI
HEK293 Tl flux: parental HEK293 activity in Kir2.1 inhibitor counter-screen; FluxOR signal as % of negative control (100 = no effect), % at 10 µM; AID 2105; 19% of 2,300 active; parental HEK293 cells, FluxOR thallium flux fluorescence; 0% = unstimulated blank wells; shares compounds with KCNQ2 pot;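 active means dye signal at least 3 control SD above or below untreated wells in both duplicates, raw fluorescence within 3, either direction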;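 further: percent is based on the flux ratio of peak minus minimum fluorescence over baseline F0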
CHO-K1 ctr: nonspecific thallium flux increase in parental CHO-K1, confirmation, counter-screen for KCNQ2 potentiator project, cell-based, FluxOR thallium flux, duplicate. 43% of 1,200 active. shares compounds with KCNQ2 pot. activity increase over 3SD of controls, % at 10 µM. parental CHO-K1 cells, FluxOR thallium flux fluorescence; zero = vehicle mean+3SD, 100% = vehicle-minus-blank window;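 active means signal rise of at least 3 SD above the untreated control mean, in both duplicate wells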;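 further: counter screen of KCNQ2 potentiator hits so any rise reflects channel-independent effects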
KCNQ1 pot spec: human KCNQ1 channel potentiation off-target, confirmation, selectivity assay for KCNQ2 potentiator project, cell-based, CHO, FluxOR thallium flux; shares compounds with KCNQ2 pot; 28% of 1,200 active; activation over 3SD threshold, % at 10 µM; CHO KCNQ1 stable, FluxOR thallium flux fluorescence; beyond 3SD, as % of vehicle-control signal; AID 2283, 2010;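 active means fluorescence ratio rise of at least 3 SD of vehicle wells above their mean, in both replicate wells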;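 further: 0% = vehicle mean plus 3 SD and 100% = vehicle minus unstimulated blank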
KCNQ2 pot confirm: rat KCNQ2 channel potentiators, confirmation, cell-based, CHO, FluxOR thallium flux, duplicate; shares compounds with KCNQ2 pot; CHO-KCNQ2 cells, FluxOR thallium flux fluorescence; potentiation, less the hit threshold, % at 10 µM; 68% of 1,200 active; AID 2287, 2010;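 active means fluorescence ratio rising 3 SD or more over the vehicle control mean in both replicates, plus primary screen hit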;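 further: peak minus minimum thallium fluorescence divided by baseline after K/Tl stimulus; 0% = vehicle mean plus 3 SD and 100% = vehicle minus unstimulated blank difference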
Kir2-1 sel: mouse Kir2.1 channel activation off-target, confirmation, selectivity assay for KCNQ2 potentiator project, cell-based, HEK293, FluxOR thallium flux | AID 2345, 2010 | 2% of 1,200 active | HEK293 Kir2.1, FluxOR thallium flux fluorescence | activity over 3SD threshold, % at 10 µM | shares compounds with KCNQ2 pot;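 active means fluorescence ratio rise of at least 3 SD above the vehicle-control mean, seen in both replicates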;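 further: 0% = vehicle mean plus 3 SD and 100% = vehicle minus no-stimulus blank window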
KCNQ2 W236L pot: potentiators of retigabine-insensitive KCNQ2 W236L, mechanism study for KCNQ2 potentiator project, cell-based, rat KCNQ2 W236L, CHO, automated patch clamp; AID 2558, 2010; shares compounds with KCNQ2 pot; 10% of 940 active; current increase over 3SD of negative controls (%), hits give high values, % at 25 µM; automated patch clamp current;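 active means current increase at least 3 SD of the untreated controls above them in both duplicate recordings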
The depositor's hits bear a star; i = inactive; . = not tested or not shown. Hits are enriched below; roughly 1.6% of the tested compounds scored in any of these assays.

SMILES	KCNQ2 pot	KCNQ2 block	Kir21 confirm	HEK293 Tl flux	others
CN(CCOC(=O)CN1C(=O)c2ccccc2C1=O)C1=NS(=O)(=O)c2ccccc21	0.4	i	.	.
Nc1nnnn1/N=C/c1ccccc1OCc1ccc(Cl)cc1	.	i	.	.
CN(C)CCCNC(=O)c1ccccn1	0.35	i	.	.
C/C=C/C(=O)N1CC2(CC(c3cccc(NC(=O)CC(c4ccccc4)c4ccccc4)c3)=NO2)C[C@H]1C(N)=O (some centres not stated)	0.17	i	.	.
CCOC(=O)c1c(C)n(CCNC(C)=O)c2ccc(OC)cc12	.	i	.	.
CC(C)(C)OC(=O)NCCCCCc1nnc(SCc2ccc(F)cc2)o1	.	i	.	.
Cc1ccc(C(=O)COc2cc(O)c3c(=O)cc(-c4ccccc4)oc3c2)cc1	.	i	.	.
CN(C)CC/C=C1\c2ccccc2Sc2ccc(Cl)cc21	0.23	i	26%*	i
CC(=O)C(Cc1ccccc1)NC(=O)CCl (configuration not stated)	.	i	.	.
Cc1nnc(NC(=O)c2nc(S(=O)(=O)Cc3ccccc3)ncc2Cl)s1	14*	i	i	i	CHO-K1 ctr=3.1*;KCNQ1 pot spec=46*;KCNQ2 pot confirm=58*;Kir2-1 sel=-29;KCNQ2 W236L pot=23%*
Cc1cccc(CC(=O)NCC2CCCCC2)c1	9.4*	i	i	i	CHO-K1 ctr=39*;KCNQ1 pot spec=-18;KCNQ2 pot confirm=28*;Kir2-1 sel=-27;KCNQ2 W236L pot=i
CC1=C(C(=O)OCc2ccccc2)C(c2ccc(C)o2)C2=C(CCCC2=O)N1 (configuration not stated)	.	i	.	.
c1ccc(SCc2nc(-c3ccncc3)n[nH]2)nc1	.	i	.	.
Cc1ccc(NC(=S)NCCSc2ccc(Cl)cc2)cc1	3.2	i	.	.
CCOc1cccc(NC(=O)C2CC(=O)N(C)C(=Nc3cccc(F)c3)S2)c1 (configuration not stated)	6.5*	i	i	i	CHO-K1 ctr=-4;KCNQ1 pot spec=-9;KCNQ2 pot confirm=-24;Kir2-1 sel=-40
CC(=O)/C(C#N)=C1\NC(=O)C(Cc2ccc(F)cc2)S1 (configuration not stated)	0.65	i	.	.
COc1ccc(-c2nc(=S)[nH][nH]2)cc1OC	.	i	.	.
Cc1cc(=O)[nH]c(N2CCCNCC2)n1	1.3	i	.	.
COc1ccc(CNCc2cccc(Oc3ccccc3)c2)cc1	2.1	i	10%*	i
N#CCSc1nnc(COc2cccc3ccccc23)n1-c1ccccc1	.	i	.	.
CCOc1ccc(NC(=S)N(CCOC)C(C)c2cccnc2)cc1 (configuration not stated)	0.95	i	.	.

Screening results from PubChem.
